Dicer processing – blocks human Dicer maturation of pre-miR-21 | z-score at 25 µM | Q9UPY3 | 47,000 tested, 6% active | cat-ELCCA pre-miR-21 Dicer processing, chemiluminescence; hits give high values; in the data active = z-score above about 3, passing the limit was not always enough;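 also: plate controls were vehicle for no effect and no enzyme for full effect; higher signal means more uncleaved substrate so more Dicer inhibition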
Numbers without * were called inactive; ! = repeats disagree. The sample as a whole holds a higher share of hits than the screen did.

SMILES | Dicer processing
CC(C)(C)C(=O)Nc1ccc(Cl)cc1-c1noc(C(C)(C)C)n1 | -0.24
Cc1ccc2ccc(C(Nc3ccccn3)c3ccccc3F)c(O)c2n1 (configuration not stated) | 12
C=CCSc1n[nH]c(=O)n1C1CCCCC1 | -1.1
COc1ccc(-c2cnn3c(C(F)(F)F)cc(C)nc23)cc1OC | -0.43
c1ccc2c(C3Nc4cccc5cccc(c45)N3)cccc2c1 | 4.4*
c1ccc2c(-c3nnc(-c4ccc5nccnc5c4)o3)cccc2c1 | 0.11
CCOC(=O)C(C)Oc1cc(OC(C)C(=O)OCC)c2c(=O)cc(-c3ccccc3)oc2c1 (configuration not stated) | 4.1*
Cc1onc(-c2ccccc2)c1C(=O)NC1CCSC1=O (configuration not stated) | -0.7
Nc1ccc2oc(-c3ccccc3)nc2c1 | 0.65
O=C(Nc1ccccc1-c1nnc(-c2ccc(Cl)cc2)o1)c1ccc(Cl)cc1 | -1.3
O=C(CSc1nnc2ccccn12)Nc1cccc(-c2nc3ccccc3s2)c1 | -1.3
O=S(=O)(c1ccc(F)cc1)N(Cc1ccccc1)c1ccccn1 | 2.8
O=C(c1cnn2c1NC(c1ccccc1)CC2C(F)(F)F)N1CCOCC1 (configuration not stated) | 1.3
CCn1c2ccccc2c2cc(CN3CCN(S(C)(=O)=O)CC3)ccc21 | 5.4*
O=S(=O)(Oc1c(Cl)cccc1Cl)c1cc(Br)c(Br)s1 | -0.24
COc1cc(C)nc(-n2nc(C)cc2OC)n1 | 0.16
CCOC(=O)CN1C(=O)C2CC=C(Cl)CC2C1=O (configuration not stated) | 3.1*
CCOc1ccc(/C(O)=C2\C(=O)C(=O)N(Cc3cccnc3)C2c2ccc(F)cc2)cc1 (configuration not stated) | 1.4
Cn1nc(C(C)(C)C)c(NC(=O)c2cccnc2)c1C(C)(C)C | 1.2
CCOC(=O)CCCN1C(=O)c2cccc3cccc(c23)C1=O | 5.3*
Cc1ccc(S(=O)(=O)NCCCN(C)C)cc1 | 2.8
CC(C)(C)c1cc(NC(=O)Nc2ccc(Cl)cc2Cl)no1 | -1.2
O=C(Nc1ccc(Cl)cc1)NN1CC(=O)N(c2ccccc2F)CC1=O | 4.9*
Cc1nc(C)c(-c2csc(Nc3cccc(O)c3)n2)s1 | -1.1
CCOC(=O)CC(=O)CSc1nc(N)c2c3c(sc2n1)CCC3 | -0.06
SMILES | Dicer processing
Cc1nsc(-c2ccc(Cl)cc2)n1 | -0.04
Nc1cccc(-n2c(=O)n(Cc3ccccc3)c(=O)c3[nH]cnc32)c1 | 2.2
Cc1ccc(S(=O)(=O)NC(=S)NNC(C)(C)C)cc1 | -0.38
CCc1cccc(CC)c1NC(=S)NN | 3.1*
O=S(=O)(Nc1ccc2c(c1)OCCO2)c1ccc(-c2ccccn2)s1 | -0.04
Nc1cc(=O)[nH]c(SCC(=O)Nc2ccc(Cl)cn2)n1 | -0.36
O=C(NC(=O)c1ccc(F)c(Cl)c1)NN(Cc1c(F)cccc1Cl)c1ccccc1 | -2
Cc1cc(=O)[nH]c(SCc2cn3c(C)cccc3n2)n1 | 4.8*
CCOC(=O)c1ccc(CSc2n[nH]c(C)n2)o1 | -1
COC(=O)C1=C(OS(=O)(=O)c2ccc(C)cc2)CSC1 | -0.87
Cc1ccc(C(=O)/C=C/Nc2ccc(Cl)cc2)cc1 | 1.3
O=S(=O)(NCc1csc(-c2cccs2)n1)c1ccc(Oc2ccccc2)nc1 | -0.02
CCc1ccc(OCc2nc(-c3ccc(OC)c(OC)c3)no2)cc1 | -2.6
Cc1ccc(-c2nc3ncccc3o2)cc1N | -0.93
CCOC(=O)/C(C#N)=C1\CCc2ccccc21 | -0.04
O=c1c2nnn(Cc3ccccc3)c2ncn1Cc1ccc(F)cc1 | -2.9
CCSCCOC(=O)C1=C(C)NC2=C(C(=O)CCC2)C1c1ccc(OC)cc1OC (configuration not stated) | 0.01
CC(=O)O/N=C(\N)COc1ccc(-c2nnco2)cc1 | -0.02
CSc1ccc(CN2CCN(S(=O)(=O)c3ccc(C)cc3)CC2)cc1 | -2.1
CC1=C(C(=O)OCC2CCCO2)C(c2cccc(Br)c2)C2=C(CC(C)(C)CC2=O)N1 (configuration not stated) | 0.65
COc1cc2nc(N3CCN(C(=O)c4ccco4)CC3)nc(N)c2cc1OC | 0.19
COc1ccc(C2Oc3c(OC)cccc3C3CC(c4ccccc4O)=NN32)cc1 (configuration not stated) | 1.4
CCCCC1(CO)C(=O)N(c2ccccc2)N(c2ccccc2)C1=O | 6.1*
CC(C)(C)OC(=O)NC1CCN(c2nccc(C(F)(F)F)n2)CC1 | -0.73
O=C(O)c1ccc2c3c([nH]nc13)-c1ccccc1C2=O | -1.4
SMILES | Dicer processing
CCOC(=O)C1=C(C)NC2=C(C(=O)CCC2)C1c1ccccc1N1CCC(C(=O)OCC)CC1 (configuration not stated) | -0.16
CCCN1C(=O)C(O)(CC(=O)c2ccco2)c2cc(Br)ccc21 (configuration not stated) | 0.71
Cc1ccc(/C(O)=C2/C(=O)C(=O)N(CCN(C)C)C23C(=O)N(C)c2ccccc23)cc1 (configuration not stated) | 1.6
CCCCCc1c(C)[nH]c(=S)[nH]c1=O | 0.61
O=C1C2C(c3ccccc3)OC3(C(=O)c4ccccc4C3=O)C2C(=O)N1C1CCCCC1 (configuration not stated) | -0.93
COc1ccc(-c2ncnn2-c2ccc(Cl)cc2)cc1 | 2.2
CN(C)S(=O)(=O)c1ccc2c(c1)C(=O)c1cc(S(=O)(=O)N(C)C)ccc1-2 | 0.32
CC(C)N1CSC(=S)N(C(C)C)C1 | -0.28
Cn1nc(C(F)(F)F)c(-c2ccc(Br)cc2)c1NC(=O)Cc1ccccc1F | -0.35
Cc1cccc(NC(=S)NNC(=O)NNC(=S)Nc2cccc(C)c2)c1 | 1.6
CC(=O)Nc1nc2ccc(NC(=O)c3sc4ccccc4c3Cl)cc2s1 | 0.3
O=c1[nH]c2ccccc2c(=O)n1CCSc1ccccc1 | -0.98
N#CC1=C(SCC(N)=O)NC2=C(C(=O)CCC2)C1c1ccccc1Cl (configuration not stated) | -0.81
CCSCCOC(=O)C1=C(C)NC2=C(C(=O)CCC2)C1c1ccc(Cl)cc1 (configuration not stated) | 4.2*
COc1ccc(-c2cnn3c(C(F)(F)F)cc(-c4cccs4)nc23)cc1OC | -0.97
O=C(O)c1cccc2cccc(S(=O)c3cccc4ccccc34)c12 (configuration not stated) | -2.3
CCOC(=O)/C(C#N)=C/Nc1nc2ccc(F)cc2s1 | -0.83
C#CCN1C(=O)C(O)(CC(=O)c2ccccc2)c2cc(Br)ccc21 (configuration not stated) | 1.1
CCc1ccccc1-n1c(SCC(O)C(F)(F)F)nc2ccccc2c1=O (configuration not stated) | -0.29
COc1cc(-c2csc(N)n2)ccc1O | 1.5
CC1CCCC(C)N1C(=O)CSc1nc(-c2ccco2)cc(C(F)(F)F)n1 (configuration not stated) | 0.12
CC(C)(C)NC(=S)N/N=C/C=N/NC(=S)NC(C)(C)C | 4.3*
O=C(O)CSCC(=O)NCc1csc2ccccc12 | 4.3*
Cc1onc(-c2ccccc2Cl)c1C(=O)N(CCC#N)C1CCCCC1 | 5.3
CC1(C)CC(N2CCCCC2)=CC(=S)S1 | 0.21
O=C(Nc1ccc(F)c(Cl)c1)Oc1ccccc1 | 0.75

Source: PubChem
